Screens deposited in PubChem BioAssay by several laboratories.
EP2 modulator: EP2 receptor modulators, cAMP readout, primary screen, cell-based, HTRF cAMP, PGE2 stimulation | EP2-expressing cells, cAMP HTRF FRET, PGE2 co-stimulation | actives 0.83% (n = 260,000) | induction, % at 25 µM | Prostaglandin E2 receptor EP2 subtype (Homo sapiens), P43116;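 active = compounds whose cAMP rise, as percent of the full-agonist control response, exceeds 60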;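 also: rat C6 glioma line stably carrying human EP2 under a CMV promoter; the protocol text gives 20 µM as final concentration; 100% = response of wells given 1 µM PGE2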
Target sequence (P43116 whole entry, looked up): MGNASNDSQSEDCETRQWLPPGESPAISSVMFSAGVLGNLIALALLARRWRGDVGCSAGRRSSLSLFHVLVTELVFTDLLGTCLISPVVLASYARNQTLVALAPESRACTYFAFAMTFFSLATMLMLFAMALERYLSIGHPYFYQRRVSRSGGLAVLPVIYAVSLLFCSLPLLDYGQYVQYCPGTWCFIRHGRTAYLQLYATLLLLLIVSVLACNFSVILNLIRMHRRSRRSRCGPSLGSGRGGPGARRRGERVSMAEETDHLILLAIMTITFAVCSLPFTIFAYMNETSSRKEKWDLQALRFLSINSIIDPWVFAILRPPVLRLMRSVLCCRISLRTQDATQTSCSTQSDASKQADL
Arbovirus anti: antivirals against arbovirus infection, primary screen, cell-based, full library, 10K replicate subset; inhibition, % at 10 µM; arbovirus infection cell-based antiviral screen; actives 0.37% (n = 200,000); in the data active = inhibition above about 30%
PGE2 EP2 inh: human EP2 receptor antagonists, primary screen, TR-FRET cAMP, C6 glioma cells; actives 0.52% (n = 260,000); inhibition, % at 25 µM; C6 glioma cells expressing human EP2; cells stimulated with saturating PGE2; Prostaglandin E2 receptor EP2 subtype (Homo sapiens), P43116; AID 1422, 2008;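 active = percent inhibition above 40 after rounding to a whole number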;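 also: rat C6 glioma host cells with rolipram phosphodiesterase inhibitor present; the protocol text gives 20 µM as final concentration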
p97 inhibitor: inhibitors of human p97 ATPase, primary screen, biochemical; Transitional endoplasmic reticulum ATPase (Homo sapiens), P55072; recombinant p97 ATPase, Kinase-Glo ATP luminescence, 3 h; inhibition, % at 8 µM; actives 0.42% (n = 220,000); in the data active = inhibition above about 15%;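 also: 0% = DMSO vehicle and 100% = wells lacking enzyme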
Hck Nef HTS: inhibitors of Nef-activated human Hck kinase, primary screen, biochemical, Z-Lyte FRET, 384-well, Hck-YEEI | actives 0.68% (n = 220,000) | inhibition, % at 20 µM | AID 463187, 2010 | Tyrosine-protein kinase HCK (Homo sapiens), P08631 | Recombinant Hck-YEEI plus Nef, Z-Lyte FRET kinase assay;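 active = Hck-Nef kinase inhibition above about 50%, limit read from the data; inactive = inhibition below that limit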;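 also: 0% = DMSO with Hck plus Nef and 100% = Hck alone without Nef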
Active calls of the source: *; nt = no result given. Sampled rows, rich in hits. Any-hit rate of the full collection: about 2.4%.

SMILES	EP2 modulator	Arbovirus anti	PGE2 EP2 inh	p97 inhibitor	Hck Nef HTS
COc1ccc(/C=C/C(=O)NC(=S)Nc2ccc(S(=O)(=O)Nc3cc(C)on3)cc2)cc1	-134.3	nt	45.3*	nt	nt
Cc1cc([N+](=O)[O-])c(C(C)(C)C)cc1N	9.8	1.0	8.8	-3.1	-20.1
CCN1/C(=C\c2ccc3cc(C)ccc3[n+]2CC)Sc2cc(C)c(C)cc21	-37.2	-34.7	60.5*	-3.4	23.6
CCCCC1=CC2=CC(=O)C(C)(OC(=O)CCC(=O)OC)C(=O)C2=CO1 (stereo unspecified)	nt	nt	13.6	nt	nt
CCc1cccc2c(C(=S)N3CCCC3)c[nH]c12	-26.4	3.6	8.4	4.8	17.7
O=C1NN(c2ccccc2)C(=O)/C1=C\c1cccc(OC(=O)c2cccs2)c1	-42.4	-34.0	40.2*	5.9	7.5
COc1cc(CN2CCC(C(=O)NC(C)(C)C)CC2)cc(OC)c1OC	7.5	nt	13.8	nt	nt
Cc1cc2c(s1)c1cnn(CC(=O)OC(C)C)c(=O)c1n2C	-30.6	nt	nt	nt	nt
CCN1CCN(c2ccc(NC(=O)c3ccc(C)cc3Cl)cc2)CC1	-57.1	nt	5.5	nt	nt
O=S(=O)(Nc1nccs1)c1cc(Cl)ccc1Cl	61.3*	1.5	9.6	6.5	0.5
Cc1ccc2nc(C3CCN(C(=O)C45CC6CC(CC(C6)C4)C5)CC3)[nH]c2c1	-74.4	nt	7.8	nt	nt
CCOC(=O)c1sc(NC(=O)CCN2CCN(C)CC2)c(C(=O)OCC)c1C	-46.2	-34.1	3.9	4.0	23.0
COc1ccc2oc(=O)c(C(=O)C[n+]3ccc4ccccc4c3)cc2c1	-26.4	nt	12.9	nt	nt
CCOC(=O)C1=C(C)NC(=O)NC1c1cccc(OC)c1OC (stereo unspecified)	-8.0	nt	12.0	nt	nt
Cc1ccc(-c2csc(NC(=O)C3=NN(c4ccccc4)C(=O)CC3)n2)cc1	-40.2	66.8*	6.1	1.3	0.2
COc1ccc(N=c2oc3c(OC)cccc3cc2C(=O)NC2CCCC2)cc1	79.4*	nt	4.5	nt	nt
Cn1ccnc1C1(O)CC2CCC(C1)N2C(=O)N1c2ccccc2Sc2ccccc21 (stereo unspecified)	-3.4	nt	nt	nt	nt
N#[N+]c1ccc(Nc2ccccc2)cc1	28.4	nt	42.6*	nt	nt
COc1ccc(-c2csc(NC(=O)c3ccc(OCC(=O)N4CCOCC4)c(OC)c3)n2)cc1	-47.1	44.0*	22.1	2.4	1.5
COc1cc2c(cc1OC)C1(CCCC1)C(N)=C2C#N	14.2	-8.5	9.8	-4.0	56.1*
CC1Cc2nc(SCC(=O)NC3CCCCC3)n(C)c(=O)c2S1 (stereo unspecified)	11.5	7.5	98.1*	-1.5	-8.6
O=C(NC1CCCC1)C(c1ccco1)N(Cc1ccc(Cl)cc1)C(=O)c1csnn1 (stereo unspecified)	8.6	nt	5.4	nt	nt
CCOC(=O)Nc1cccc(Nc2ccccc2)c1	61.5*	6.4	5.7	4.9	2.1
Cc1nn(Cc2ccccc2)c(C)c1C(=O)N1CCN(Cc2ccco2)C[C@@H]1C(C)C	-37.7	nt	nt	nt	nt
O=C(Nc1cccc(-c2nc3ccccc3s2)c1)c1cc(=O)c2ccccc2o1	-11.9	1.8	6.4	9.9	52.6*
SMILES	EP2 modulator	Arbovirus anti	PGE2 EP2 inh	p97 inhibitor	Hck Nef HTS
Cc1ccccc1CN1C2=NCCN2C(=O)C2=C1CCN(Cc1ccccc1)C2	15.2	nt	48.5*	nt	nt
Cc1nn(C)cc1S(=O)(=O)Nc1ccc(CN2CCOCC2)cc1	-10.4	nt	3.1	nt	nt
O=c1oc(-c2cccs2)nc2sc3c(c12)CCC3	5.7	10.2	5.3	-1.7	1.0
Cc1[nH]c2ccccc2c1-c1cc(-c2cc(-c3c(C)[nH]c4ccccc34)nc(N)n2)nc(N)n1	1.1	nt	42.4*	nt	nt
COc1ccc2[nH]c3c(NCCN(C(C)C)C(C)C)ncnc3c2c1	-23.0	14.0	7.4	0.6	0.9
COc1cc(OC)c(C(C)=O)c(O)c1C	21.5	nt	4.6	nt	nt
